DSG3 Ab inh = human desmoglein-3 autoantibody binding inhibition | DSG3-coupled beads, scFv-anti-DSG3-GFP binding, flow cytometry; active compounds read low | P32926 | 0.48% of 310,000 active | binding (percent of control), % at 10 µM;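 active = binding more than 3 SD below its plate's average and above zero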;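 also: hits lower antibody fragment binding to DSG3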
Target sequence (P32926 whole entry, looked up, the tested form may be a part): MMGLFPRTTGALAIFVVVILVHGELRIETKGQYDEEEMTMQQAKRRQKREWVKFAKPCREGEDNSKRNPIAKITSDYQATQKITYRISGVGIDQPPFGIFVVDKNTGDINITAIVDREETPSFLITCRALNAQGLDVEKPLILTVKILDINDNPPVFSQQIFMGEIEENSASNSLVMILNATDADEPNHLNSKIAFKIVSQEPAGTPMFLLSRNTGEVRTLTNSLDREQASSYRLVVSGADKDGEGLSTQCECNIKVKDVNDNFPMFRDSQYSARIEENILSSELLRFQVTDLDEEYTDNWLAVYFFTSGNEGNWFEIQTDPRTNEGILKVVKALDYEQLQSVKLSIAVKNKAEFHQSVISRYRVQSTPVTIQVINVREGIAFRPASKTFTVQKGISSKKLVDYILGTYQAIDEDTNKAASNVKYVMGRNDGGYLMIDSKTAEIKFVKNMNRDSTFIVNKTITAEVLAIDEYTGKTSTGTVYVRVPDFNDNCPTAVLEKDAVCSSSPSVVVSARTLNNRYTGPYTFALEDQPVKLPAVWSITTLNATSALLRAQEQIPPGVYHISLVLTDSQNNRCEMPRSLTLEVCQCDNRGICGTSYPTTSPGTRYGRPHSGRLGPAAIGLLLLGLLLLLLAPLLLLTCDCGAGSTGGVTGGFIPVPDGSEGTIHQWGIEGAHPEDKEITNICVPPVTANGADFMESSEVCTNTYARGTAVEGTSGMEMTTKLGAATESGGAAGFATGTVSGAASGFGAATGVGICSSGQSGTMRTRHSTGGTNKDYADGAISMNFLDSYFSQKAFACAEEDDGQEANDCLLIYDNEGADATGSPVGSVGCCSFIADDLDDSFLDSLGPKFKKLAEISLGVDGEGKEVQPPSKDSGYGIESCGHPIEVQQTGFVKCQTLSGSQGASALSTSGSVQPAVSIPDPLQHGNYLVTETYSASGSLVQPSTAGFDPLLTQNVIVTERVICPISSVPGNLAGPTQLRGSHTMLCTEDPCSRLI
MsrA inhibitor = inhibitors of bovine MsrA. purified bovine MsrA, absorbance read-out. inhibition, % at 15.5 µM. 0.75% of 360,000 active. AID 651718; in the data active = inhibition above about 4.5%
rCAG RNA binder = binds r(CAG) RNA repeats | r(CAG) RNA repeat, TO-PRO-1 dye displacement fluorescence | inhibition, % at 3 µM | 1.3% of 370,000 active | AID 651821;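 active = inhibition above the plate cutoff, the mean of all test compounds on that plate plus 3 SD, cut at about 35% in these data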;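 also: higher means more dye released from RNA so lower well fluorescence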
DAGLB inh = blocks human DAGLB lipase activity | Q8NCG7 | inhibition, % at 5.17 µM | AID 504411 | 0.059% of 340,000 active | HEK293T DAGLB membrane lysate, EnzChek fluorogenic substrate; in the data active = inhibition above about 34%
NadD inh = NadD (S. aureus) enzyme inhibition | inhibition, % at 20 µM | 0.78% of 360,000 active | purified NadD enzyme, colorimetric absorbance read-out | AID 602399; in the data active = inhibition above about 26%
bovine MsrA act = activates bovine MsrA enzyme. purified bovine MsrA, absorbance read-out. activation, % at 10.6 µM. AID 602163. 0.3% of 360,000 active; in the data active = activation above about 7.5%
rCAG binder conf = r(CAG) RNA repeat binding, confirmation. TO-PRO-1 dye displacement fluorescence. 70% of 4,300 active. inhibition, % at 3 µM. shares compounds with rCAG RNA binder;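 active = inhibition above a per-plate cutoff, the mean inhibition of sample wells plus 3 SD, cut at about 35% in these data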;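 also: loss of TO-PRO-1 fluorescence as compound displaces dye from 1x1 AA loop RNA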
dCAG dye counter = disrupts DNA CAG TO-PRO-1 complex, flagging rCAG hits; shares compounds with rCAG RNA binder; 94% of 4,300 active; inhibition, % at 3 µM; d(CAG) DNA oligo TO-PRO-1 dye displacement, fluorescence; AID 652068;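 active = inhibition above its plate's cutoff, the mean test-well inhibition plus 3 SD, cut at about 4.8% in these data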;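 also: hits displace the dye from DNA and so lower well fluorescence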
dCAG dye DR = counter-screen for rCAG binders: inhibitors of DNA CAG TO-PRO-1 complex | shares compounds with rCAG RNA binder | DNA CAG/GTC duplex TO-PRO-1 dye displacement fluorescence | IC50, µM | 20% of 250 active | AID 686960; in the data active = IC50 below about 10 µM
Large screens that a line does not name were inactive (follow-up assays come after a bar, where shown). Compounds with a hit are over-represented: about 3.2% of the library has one in this group of screens.

O=C(CCN1C(=O)/C(=C/c2ccco2)SC1=S)Nc1ccc(C(=O)O)c(O)c1	rCAG RNA binder 90.2 | rCAG binder conf 73.2 | dCAG dye counter 33.1 | dCAG dye DR 5.35
COC(=O)C(C)N1C(=O)S/C(=C\c2ccc(-c3ccc(C(=O)O)cc3C)o2)C1=O (stereo unspecified)	rCAG RNA binder 44 | rCAG binder conf inactive | dCAG dye counter 7.8
Cc1nc(-c2ccccc2)sc1C(=O)NS(=O)(=O)c1ccc(CN2CCN(c3ccccc3)CC2)cc1	rCAG RNA binder 83 (no result: DSG3 Ab inh, DAGLB inh) | rCAG binder conf 81 | dCAG dye counter 45
O=C(NNC(=S)Nc1ccccc1)c1cc(-c2cccnc2)nc2ccccc12	rCAG RNA binder 50.5 | rCAG binder conf 43.3 | dCAG dye counter 13.0
COc1ccccc1/C=C\C=N\NC(=O)c1ccco1	none
CCN(c1ccc(OC)cc1)S(=O)(=O)c1nnc(NC(=O)COc2ccccc2)s1	rCAG RNA binder 66 | rCAG binder conf 54 | dCAG dye counter 19
CS(=O)(=O)C1=NSC2=NC(=O)/C(=C\c3cccn3-c3ccccc3Cl)C(=N)N21	rCAG RNA binder 83.3 | rCAG binder conf 76.7 | dCAG dye counter 38.7
COc1ccc(C2Nc3cccc(O)c3C(=O)N2Cc2ccccc2)cc1COc1ccc(NC(C)=O)cc1 (stereo unspecified)	none (no result: DSG3 Ab inh, DAGLB inh)
COc1ccccc1/C=C1\SC(=S)N(CCC(=O)Nc2ccc(C(=O)O)c(O)c2)C1=O	rCAG RNA binder 91.0 | rCAG binder conf 85.3 | dCAG dye counter 59.1
Cc1oc2c(cc(NS(=O)(=O)c3cccs3)c3ccccc32)c1C(=O)OC(C)C	rCAG RNA binder 37 | rCAG binder conf inactive | dCAG dye counter 9.5
CC(C)(C)S(=O)N1C[C@H]2CC(=O)C(CCO)=C2[C@@H]1CCO (stereo partly specified)	none (no result: DSG3 Ab inh, DAGLB inh, NadD inh, bovine MsrA act)
Cc1noc(NS(=O)(=O)c2ccc(NC(=O)CSc3nnc4c(n3)[nH]c3ccccc34)cc2)c1C	rCAG RNA binder 65 | rCAG binder conf 67 | dCAG dye counter 32
O=C(NCC(c1cccs1)N1CCOCC1)c1ccccc1NS(=O)(=O)c1ccc(Br)cc1 (stereo unspecified)	rCAG RNA binder 49.0 | rCAG binder conf 46.5 | dCAG dye counter 14.7
CCN(CC)S(=O)(=O)c1cccc(C(=O)Nc2cccc(C)c2)c1	none
N#C/C(=C\c1ccccc1OCc1ccc(C(=O)O)cc1)c1ccccc1	rCAG RNA binder 34.9 | rCAG binder conf inactive | dCAG dye counter 5.3
C#CCOCCOCCOCCNc1nc(N2CCN(C(=O)CCCCCCCCCCNC(=O)Cn3cc(C[C@@H](C)O)nn3)CC2)nc(N2CCN(C(=O)CCCCCCCCCCNC(=O)[C@H](CCCCN)n3cc(CCCC(=O)O)nn3)CC2)n1	none
N=C1/C(=C\c2ccc(SCc3ccco3)o2)C(=O)N=C2SC=NN12	rCAG RNA binder 41 | rCAG binder conf inactive | dCAG dye counter 8.4
Cc1ccc(-n2cccc2/C=C2/C(=N)N3C(=NC2=O)SN=C3S(C)(=O)=O)cc1	rCAG RNA binder 89.3 | rCAG binder conf 83.7 | dCAG dye counter 49.5
COC(=O)/C=C1\Nc2ccc(Cl)cc2C(=O)NC1=O	none (no result: DSG3 Ab inh, DAGLB inh, NadD inh, bovine MsrA act)
O=[N+]([O-])c1ccc2[nH]c(O)c(N=NC(=S)NCC3CCCO3)c2c1 (stereo unspecified)	none
Cc1noc(NS(=O)(=O)c2ccc(NC(=O)/C=C/c3ccc(Br)cc3)cc2)c1C	rCAG RNA binder 82 | rCAG binder conf 67 | dCAG dye counter 33
CCC(C(=O)O)N1C(=O)/C(=C/C(C)=C/c2ccccc2)SC1=S (stereo unspecified)	rCAG RNA binder 61 | rCAG binder conf 76 | dCAG dye counter 31 | dCAG dye DR inactive
OCCNc1nc2nonc2nc1NCCO	none
COc1cccc(C(c2c(C)[nH]n(-c3ccccc3)c2=O)c2c(C)[nH]n(-c3ccccc3)c2=O)c1O	rCAG RNA binder 38 | rCAG binder conf inactive | dCAG dye counter 12
CNC(=S)N1N=C(c2ccc(C)cc2)CC1c1ccc(OC)cc1 (stereo unspecified)	none
O=C(NC1CC1)C1=C[C@H](c2ccc(Br)cc2)C[C@H](OCc2ccc(CO)cc2)O1	none
CC(C)(C)N1Cc2nnn(CC3CCCCC3)c2-c2cc(F)ccc2S1(=O)=O	none (no result: DSG3 Ab inh, MsrA inhibitor, DAGLB inh, NadD inh, bovine MsrA act)
CCc1ccc(-n2cccc2/C=C2/C(=N)N3C(=NC2=O)SN=C3S(C)(=O)=O)cc1	rCAG RNA binder 93.6 | rCAG binder conf 90.7 | dCAG dye counter 72.4
CCCN1C(=O)/C(=C/c2ccccc2OCc2ccc(C(=O)O)cc2)NC1=S	rCAG RNA binder 39.1 | rCAG binder conf inactive | dCAG dye counter 8.1
O=C(CSc1nnc(-c2cccnc2)n1C1CCCCC1)N1CCCC1	none (no result: DSG3 Ab inh, MsrA inhibitor, DAGLB inh, NadD inh, bovine MsrA act)
Cc1ccc(-c2cc(C(F)F)n3ncc(C(=O)N4CCN5CCCC5C4)c3n2)cc1 (stereo unspecified)	none
CN(C)S(=O)(=O)c1cccc(-c2nn(-c3ccccc3)cc2/C=C2\SC(=S)NC2=O)c1	rCAG RNA binder 69.0 | rCAG binder conf 88.6 | dCAG dye counter 66.0
Cc1ccc(S(=O)(=O)/N=C2/NC(=O)/C(=C\c3ccco3)S2)cc1	rCAG RNA binder 69 | rCAG binder conf 43 | dCAG dye counter 11
CC(=O)NNC(=O)C(O)(c1ccccc1)c1ccccc1	none
COC/C=C/C1=CC2=CC(=O)C(C)(OC(=O)C3CCCC3)C(=O)C2=CO1 (stereo unspecified)	rCAG RNA binder 50 | rCAG binder conf inactive | dCAG dye counter 15
O=C(NCCN1CCOCC1)c1c(Cl)cccc1Cl	none
COC(=O)[C@]12C[C@H](CC(=O)N3CCOCC3)C(=O)N(CCc3ccc(OC)c(OC)c3)C1=C[C@H](COCc1ccccc1)O[C@@H]2C	none (no result: DSG3 Ab inh, MsrA inhibitor, DAGLB inh, NadD inh, bovine MsrA act)
Cc1[nH]n(C(N)=S)c(=O)c1N=Nc1cccc([N+](=O)[O-])c1C	none (no result: MsrA inhibitor, rCAG RNA binder)
O=C(CNC(=O)c1ccccc1)N=Nc1c(O)[nH]c2ccc(Br)cc12	none
Cc1cc(N2C(=O)C(O)=C(C(=O)c3cc4ccccc4o3)C2c2cccc(Cl)c2)no1 (stereo unspecified)	rCAG RNA binder 60 | rCAG binder conf 71 | dCAG dye counter 32 | dCAG dye DR 5.7
CCOC(=O)c1nn(-c2ccccc2)c(=O)c2c(N)scc12	none
Cc1nc2sc(C(=O)NCc3nccs3)c(N)c2c(C)c1Cl	none (no result: DSG3 Ab inh, MsrA inhibitor, DAGLB inh, NadD inh, bovine MsrA act)
COc1ccc2nc(N/C(=N/S(=O)(=O)c3cccs3)c3ccccc3Cl)sc2c1	rCAG RNA binder 47.7 | rCAG binder conf 41.3 | dCAG dye counter 13.2

Bioassay records as filed in PubChem.
